Sampled rows, rich in hits. Any-hit rate of the full collection: about 9.3%.
Rab9 prom act: activates the Rab9 promoter | Potency, µM (highest dose often 9.22 µM), for the others: at the top dose activation, negative = inhibition, hits mostly activators | 2.8% of 320,000 active | Huh7 Rab9 promoter-luciferase reporter, luminescence, 24 h | AID 485297; further: % of control where 0% means no effect; nearly all actives have a fitted effect of over 60% in size
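Quantitative HTS format; Huh7 Rab9-luciferase reporter cells (1500/well) receive compound 2 h post-plating, incubate 24 h at 37 °C, then get luciferase reagent for 10 min before luminescence reading.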
FLuc modulator: firefly luciferase modulation, counter-screen for miR-21 project; P08659; purified FLuc, Km substrates, luminescence inhibition; Potency, µM (top dose mostly 57.5 µM), for the others: at the highest dose activity change, negative = inhibition, usual class: inhibitors; 6.9% of 360,000 active; AID 588342;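 further: plate controls were vehicle for no effect and reference inhibitor for full effect; nearly all actives have a fitted effect of over 55% in size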
Target sequence (P08659 whole entry, looked up): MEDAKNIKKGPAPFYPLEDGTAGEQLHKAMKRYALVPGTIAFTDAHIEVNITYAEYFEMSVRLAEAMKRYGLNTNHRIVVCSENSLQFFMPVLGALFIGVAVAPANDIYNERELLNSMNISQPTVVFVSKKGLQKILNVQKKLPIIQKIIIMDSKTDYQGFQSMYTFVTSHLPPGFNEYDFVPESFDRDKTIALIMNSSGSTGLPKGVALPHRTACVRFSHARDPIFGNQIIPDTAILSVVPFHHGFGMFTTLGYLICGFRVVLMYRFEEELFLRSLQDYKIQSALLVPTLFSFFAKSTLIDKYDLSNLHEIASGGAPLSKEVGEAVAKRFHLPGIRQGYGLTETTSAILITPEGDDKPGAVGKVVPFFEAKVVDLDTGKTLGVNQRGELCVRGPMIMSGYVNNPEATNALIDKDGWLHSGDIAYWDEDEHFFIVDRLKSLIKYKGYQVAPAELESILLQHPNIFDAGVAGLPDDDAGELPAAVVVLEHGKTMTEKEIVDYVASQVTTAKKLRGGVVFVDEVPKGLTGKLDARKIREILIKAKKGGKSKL
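Purified P. pyralis luciferase (10nM final) with 10uM D-luciferin and 10uM ATP (Km levels) in 50mM Tris acetate pH 7.5, 10mM Mg acetate, 0.01% Tween-20, 0.05% BSA; qHTS 6-point titration, ~60 µM downward; luminescence read.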
ELG1 genotoxic: genotoxicity induction in ELG1-luciferase HEK293T cells; HEK293T ELG1-luciferase reporter, luminescence, 16 h; AID 504466; 1.3% of 330,000 active; Potency, µM (highest dose often 46 µM), inactives show at the top dose activity change, positive = activation, hits mostly activators; further: % of control where 0% means no effect; nearly all actives have a fitted effect of over 60% in size
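Screening used a luciferase reporter fused to human ELG1 in HEK293T cells. Luminescence was read on a CCD plate imager after 16 hr exposure and 30 min ONE-Glo incubation.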
NPC1 prom act: NPC1 promoter activation; Huh7 NPC1 promoter luciferase reporter, 24 h; Potency, µM (titrated, usually from 9.22 µM), without a hit: at the top dose activation, actives largely listed as activators; 2.4% of 320,000 active; AID 485313; further: % of control where 0% means no effect; nearly all actives have a fitted effect of over 60% in size
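Stably transfected Huh7 (NPC1 promoter→luciferase), 1500 cells/well in Opti-MEM + 10% FBS, 2 h settle, then compound 24 h at 37 °C. Luminescence after 10 min with Amplite reagent.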
SMN2 splice up: increases expression of the SMN2 splice variant; HEK293 SMN2-luciferase splicing reporter, luminescence, 30-36 h; Potency, µM (doses to about 46.1 µM), for inactives: at the highest dose activity change, positive = activation, actives largely listed as activators; 2.8% of 210,000 active; AID 1458; further: % of control where 0% means no effect; nearly all actives have a fitted effect of over 55% in size
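HEK293 cells carry an SMN2 […]–luciferase reporter in which exon 7 inclusion puts luciferase in frame. Cells were plated 10-12 h before compound addition, then incubated 30-36 h at 37C. ONE-Glo luminescence was read; sodium butyrate at 4.5 mM final served as control.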
ELG1 DNA repair: blocks ELG1-dependent DNA repair in HEK293T cells; AID 504467; Potency, µM (doses to about 46.1 µM), for the others: top-dose activity change, negative = inhibition, most hits filed as inhibitors; HEK293T ELG1-luciferase reporter, luminescence, 16 h; DNA damage induced by 5-fluorouridine; 2.3% of 330,000 active; further: on the % scale 0 is the no-effect control and ±100 the full control effect; nearly all actives have a fitted effect of over 55% in size
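Quantitative HTS, concentration-response format. 2,000 cells/well co-treated with 5-fluorouridine and compound, 16 hr in 5% CO2 at 37 °C; ONE-Glo luminescence read after 30 min.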
* = called active by the depositor; ? = inconclusive; . = no result given; [ ] = another dose, or the depositor's remark. The call rests on the fitted dose curve; in most records, active means well fitted curve in the direction sought with a large enough effect; inconclusive means small, poorly fitted or top-dose-only effect, or another doubt; inactive means no such curve, though single readings can be large; an effect the other way counts as inactive or inconclusive. Potency means the concentration at half of the fitted maximal effect.

SMILES	Rab9 prom act	FLuc modulator	ELG1 genotoxic	NPC1 prom act	SMN2 splice up	ELG1 DNA repair
CCOc1ccc(CCNC(=O)c2ccc3nc(N4CCOCC4)sc3c2)cc1OCC	-4.4%	1.6%	-9.7%	-1.1%	.	23.1µM*
CCOC(=O)c1ccc(Nc2nc(=O)c3cccnc3s2)cc1	4.47µM*	?	4.5%	3.55µM*	10µM*	?
O=C(O)C1CCN(C(=O)CSc2nc3ccccc3c(=O)n2Cc2ccccc2)CC1	-0.6%	1.1%	0.0%	-1.5%	.	-14.9%
Cc1ccc(-c2noc(-c3cc4ccccc4oc3=O)n2)cc1	20.7%	6.01µM*	?	25.1%	-6.6%	?
CNc1nc(-c2ccccn2)nnc1-c1ccccc1	-2.0%	-3.3%	?	-3.3%	-89.5%	-9.6%
CCc1ccc(/C=C\C(=O)N2CCc3ccccc3C2)cc1	1.9%	7.57µM*	?	2.7%	-2.8%	?
COc1ccccc1NC(=O)c1ccc(NC(=O)C2CC2C)cc1 (configuration not stated)	.	.	-0.3%	.	.	-16.0%
COc1ccc(N2CCN(Cc3nc4ccsc4c(=O)[nH]3)CC2)cc1	-2.0%	-1.6%	-0.8%	-3.8%	4.5%	3.0%
COC(=O)c1c(C)oc(C)c1S(=O)(=O)N(C)C1CCCCC1	-3.2%	1.9%	-0.7%	?	.	?
CC(C)OCCCNC(=O)c1ccc(CSc2nc3cccnc3n2Cc2ccccc2)cc1	.	-12.5%	.	.	.	.
COc1ccc(-n2nc3cc(C)c(NC(=O)COc4cccc(C)c4)cc3n2)cc1	.	?	.	.	3.4%	.
N#Cc1cccc(S(=O)(=O)NCc2nnc3ccccn23)c1	-5.9%	-2.1%	0.0%	0.4%	.	13.0%
COc1cccc(-c2nc(NCC3CCCO3)c3ccccc3n2)c1O (configuration not stated)	-0.1%	4.0%	-0.5%	-8.6%	-13.5%	?
COc1ccc2nc(C)cc(N/N=C/c3ccc(F)cc3)c2c1	-11.9%	16.9µM*	-16.7%	-38.9%	.	?
Cc1ccc(NC(=O)c2noc3c2CCC3)cc1C	0.631µM*	2.39µM*	?	3.16µM*	2.82µM*	?
O=C(O)CN1C(=O)c2ccc(Oc3ccc4c(c3)C(=O)N(CC(=O)O)C4=O)cc2C1=O	-1.6%	-1.9%	1.7%	-1.5%	.	13.6%
NC(=O)c1sc2nc(-c3ccco3)ccc2c1N	?	10.7µM*	?	?	?	?
O=C(O)c1cnn(-c2nc(-c3ccc(Cl)c(Cl)c3)cs2)c1C(F)(F)F	15.0%	?	?	21.1%	.	?
COc1ccc(C2=CC(c3cc(Br)ccc3F)n3c(nc4ccccc43)N2)cc1 (configuration not stated)	.	4.26µM*	.	.	.	.
CCC(=O)N1CCc2cc(Br)cc(S(=O)(=O)CCC(=O)NCc3ccc(C)cc3)c21	.	-13.5%	.	.	28.0%	.
COCCNC(=O)c1ccc(C2SCC(=O)N2CCc2ccccc2)cc1 (configuration not stated)	3.7%	-0.2%	-2.3%	5.7%	.	17.6%
COCCn1c(Cc2ccccc2)nnc1SC(C)C(=O)NC1CC1 (configuration not stated)	-2.2%	2.9%	2.8%	-1.8%	.	14.3%
CCOCCN1CCN(c2c(C)c(C)nc3cc(-c4cc(OC)cc(OC)c4)nn23)CC1	-6.6%	-9.1%	-17.5%	0.4%	13.6%	16.4µM*
O=C(Nc1ccc(Cl)cc1C(=O)Nc1ccncc1)c1ccco1	7.7%	-17.5%	-12.1%	2.1%	31.6µM*	?
N#Cc1c(/N=C/c2cccs2)sc2c1CCCCC2	2µM*	0.379µM*	0.517µM*	3.55µM*	-24.5%	?
SMILES	Rab9 prom act	FLuc modulator	ELG1 genotoxic	NPC1 prom act	SMN2 splice up	ELG1 DNA repair
Cc1oc(-c2cccc(C(F)(F)F)c2)nc1CN1CCOCC1	?	26.9µM*	?	13.0%	.	?
NC(=O)c1sc(=S)n2c1[nH]c(=O)c1sccc12	2.0%	?	-4.5%	0.2%	25.2%	4.6%
O=C(Nc1nnc(-c2ccncc2)o1)c1ccc(Br)s1	-5.9%	?	-7.3%	-1.8%	-61.0%	8.2µM*
Cn1c(=O)c2c(nc(CN3CCN(C(=O)c4ccco4)CC3)n2CC(=O)C(C)(C)C)n(C)c1=O	2.6%	-1.1%	-0.9%	-2.0%	.	-7.8%
CCCn1c(N)c(C(=O)CSc2nnc(-c3ccco3)n2Cc2ccccc2)c(=O)[nH]c1=O	-2.2%	-0.8%	-7.8%	0.7%	-15.5%	14.6µM*
COCCCN1C(=O)C2C(C(=O)Nc3cccc(Cl)c3)C3C=CC2(O3)C1C(=O)NC1CCCCC1 (configuration not stated)	-1.1%	6.9%	-2.5%	-8.0%	.	-0.7%
CC1CCCN(C(=O)C(=O)c2cn(CC(=O)N3CCCCCC3)c3ccccc23)C1 (configuration not stated)	-0.3%	0.3%	-4.5%	-1.0%	.	-13.7%
CCOC(=O)N1CCc2c(sc3c2c(=O)n(Cc2ccccc2)c(=O)n3CC(=O)Nc2ccc(C)cc2C)C1	.	0.0%	.	.	-11.0%	.
Cc1cc(C)cc(NC(=O)c2ccc(S(=O)(=O)C(F)F)cc2)c1	2.0%	13.5µM*	1.8%	2.1%	19.2%	-12.1%
COc1ccc(-c2cc(C(F)(F)F)nc(-n3cc(Cl)cn3)n2)cc1	-2.2%	0.1%	-11.6%	-8.1%	-43.7%	23.1µM*
O=C(Nc1ccccc1Cl)c1ccc(COc2ccc3c(c2)CCC3)cc1	?	-13.9%	?	?	6.31µM*	?
COc1cccc(-c2ccc3ncnc(NCc4cccc(C)c4)c3c2)c1	-0.7%	4.9%	-9.8%	-2.1%	.	16.4µM*
COc1ccc(-n2c(=O)c3c4c(sc3n(CC(=O)N3CCCCC3C)c2=O)CCC4)c(OC)c1 (configuration not stated)	.	4.7%	.	.	-6.0%	.
CCOC(=O)c1cnc(-n2nc(C)cc2C)nc1Nc1ccc(C)cc1	-3.5%	-0.2%	?	-3.9%	-48.8%	?
COc1ccc(C(=O)OCC(=O)c2ccc(Br)s2)c(OC)c1	1.8%	?	15.2%	0.4%	.	?
O=S(=O)(c1ccccc1)N1CCN(C(c2ccccc2)c2ccc(OC(F)(F)F)cc2)CC1 (configuration not stated)	-1.1%	0.2%	-4.7%	-8.4%	.	-2.8%
COc1ccc(/C=N/NC(=O)c2ccc(F)cc2)cc1CN1CCc2cc(OC)c(OC)cc2C1C (configuration not stated)	2.2%	-10.2%	-8.2%	-12.7%	3.2%	20.6µM*
O=C1NC(=S)S/C1=C\c1cc2ccccc2nc1N1CCCCC1	-3.0%	-1.0%	-15.4%	-3.8%	.	16.4µM*
COc1ccc2oc(=O)c(-c3nc4ccc(C)cc4[nH]3)cc2c1	.	-3.3%	.	.	.	.
